Laboratory results taken from ChEMBL document CHEMBL3988442, “University of Dundee, Small-Polar-MMV Screening Library” (2021).
Out of some 69,000 compounds screened, about 420 (0.61%) showed an effect of 50% or more. The entries come from a sample that favours strong results as a whole.

What follows are compounds tested against T1, Histidine--tRNA ligase (Leishmania infantum) (UniProt A4I591) (assay: Leishmania infantum Histidine tRNA synthetase (LdHisRS)). Settings: 30 µM.
T1 sequence (whole entry): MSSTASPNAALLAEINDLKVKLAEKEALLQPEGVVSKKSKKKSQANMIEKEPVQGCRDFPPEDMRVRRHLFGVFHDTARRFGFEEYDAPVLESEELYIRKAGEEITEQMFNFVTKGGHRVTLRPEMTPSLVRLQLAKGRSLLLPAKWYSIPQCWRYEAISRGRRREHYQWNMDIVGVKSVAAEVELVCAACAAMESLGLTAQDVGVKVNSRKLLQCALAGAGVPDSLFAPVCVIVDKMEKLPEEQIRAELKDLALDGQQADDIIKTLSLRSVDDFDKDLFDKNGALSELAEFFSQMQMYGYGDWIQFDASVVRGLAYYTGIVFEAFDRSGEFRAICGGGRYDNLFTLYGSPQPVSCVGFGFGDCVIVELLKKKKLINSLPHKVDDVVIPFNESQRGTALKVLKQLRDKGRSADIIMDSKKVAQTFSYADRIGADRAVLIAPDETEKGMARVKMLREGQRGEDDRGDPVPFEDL
Assay type: functional
Parameters: scale not given: in the data most compounds retested in dose-response had high values

| SMILES | Percent Effect [%] |
| --- | --- |
| CC(C)(C)n1ncc2c1NC(=O)CC2c1ccc(C(=O)O)cc1 (stereo not given) | 26 |
| Cc1cc(=O)n(C)cc1NC(=O)CC1CCC1 | 75 |
| Cc1nnc(NC(=O)NCc2ccc(N3CCNC(=O)C3)cc2)s1 | 39.8 |
| O=C(O)[C@@]12CN(c3cnccn3)C[C@@H]1CN(C1CCCC1)C2 | 21 |
| COc1cccc(CN(C)C(=O)CN2CC(n3nc(C)cc3C)C2)c1 | 62.9 |
| CCn1nc(C)cc1C(=O)N1CC[C@H](OC)[C@H]2CN(CC3CC3)C[C@H]21 | 3.95 |
| O=C1CC(c2ccco2)c2sc(C(=O)O)c(-c3ccccc3)c2N1 (stereo not given) | 91.4 |
| Cc1c(-c2cc(C(F)(F)F)nc(N3CCC(N)CC3)n2)cnn1C | 19.4 |
| O=C1N(c2cccc(F)c2)Cc2nc(=O)n(Cc3ccccc3Cl)n21 | 12 |
| COCCN1C(=O)[C@H]2CC[C@@H]1CN(S(=O)(=O)c1cccc(Cl)c1)C2 | 0 |
| CCc1ncc2c(n1)CN(Cc1nc(-c3ccccn3)no1)CC2 | 22.7 |
| COc1cccc(C(=O)NC(c2ccccn2)[C@H]2CC[C@H](CN)CC2)c1 (stereo not given in full) | 39.1 |
| Cc1cccc(CN2C(=O)CO[C@@H]3CN(Cc4nccn4C)C[C@H]32)c1 | 17.3 |
| CCc1nccn1-c1cccc(C2CCCN(C3CCCCC3)C2)n1 (stereo not given) | 42 |
| CN(C(=O)c1ccccc1NCC(=O)O)C(C1CC1)C1CC1 | -4.2 |
| O=C(CC1CC1)N[C@@H]1CN(Cc2ccc(F)cc2)C[C@@H]2CCCO[C@@H]21 | 11.4 |
| Cc1oc(C)c(C(=O)N2CCN(Cc3cscn3)CC2)c1C | 13.3 |
| CS(=O)(=O)c1ccc(CN2C[C@H]3CC[C@@H]2CN(c2ncccn2)C3)cc1 | 15 |
| Cc1cccc(N2Cc3nc(=O)n(Cc4cccc(F)c4)n3C2=O)c1 | 14.1 |
| CNc1[nH]nc(N)c1NC(=O)c1ccccc1 | 87.5 |
| COc1ccc(C2CC(=O)Nc3nc(N4CCOCC4)sc32)cc1 (stereo not given) | 105 |
| CC(=O)Nc1ccc2nc(CN(C)Cc3noc(C)n3)ccc2c1 | 18.4 |

| SMILES | Percent Effect [%] |
| --- | --- |
| c1cc(CN2CC[C@H]3O[C@@H](COCC4CCOCC4)CC[C@H]32)ccn1 | 22 |
| O=C1CC(c2ccc(C(=O)O)cc2)c2ncn(-c3ccc(Cl)cc3)c2N1 (stereo not given) | 55 |
| Cc1nc(CCN)cc(N2CCC(O)(c3ccc(Cl)cc3)CC2)n1 | 52.1 |
| Cc1nc([C@H]2C[C@H]3CN(C(=O)c4cc(C)c(C)s4)CC[C@@H]3O2)no1 | 20.6 |
| CN(C)C(=O)CN1C[C@@H]2CC[C@H](C1)N(Cc1ccc3nsnc3c1)C2 | 11.3 |
| COCCn1cc(NC(=O)NC(C)CCc2ccccc2)ccc1=O (stereo not given) | 98.3 |
| O=S(=O)(CCCn1cncn1)Cc1cccc(F)c1 | -11.8 |
| CC(C)CN1C(=O)CO[C@@H]2CN(C(=O)N(C)C)C[C@H]21 | 8.77 |
| NC(=O)c1cnc2n1CCN(C(=O)c1ccc(-c3cc[nH]n3)cc1)C2 | 14.9 |
| CC(C)CNc1nc(C(=O)/N=c2\[nH]nc(C(C)(C)C)s2)cs1 | 1.91 |
| O=S(=O)(c1cccnc1)N1C[C@@H]2CC[C@H](C1)N(Cc1ccccn1)C2 | 7.53 |
| c1coc(-c2[nH]c3ncccc3c2CN2CCCOCC2)c1 | 30.4 |
| CCS(=O)(=O)N1C[C@H]2CN(Cc3cccnc3)C(=O)[C@H]2C1 | 0 |
| Cc1nc(CN2C[C@@H]3CN(C(=O)c4cnccn4)C[C@@H]3C2=O)cs1 | 2.94 |
| CCc1ccc(C(=O)NCCNc2ncccn2)cc1 | 2.63 |
| Cc1nc(N2CCCC2)nc2c1CCN(C(=O)C1CCCC1)CC2 | 23.3 |
| O=C1CC[C@]2(CC[C@@H](NCc3ccsc3)CC2)N1Cc1ccccc1 | 25 |
| CC(=O)N1C[C@@H]2CC[C@H](C1)N(Cc1ccc(Cn3cccn3)cc1)C2 | 14.2 |
| CCSCCC(C)NC(=O)Nc1cccn(C)c1=O (stereo not given) | 29.5 |
| CCn1cc(CNc2ccc3nccnc3c2)cn1 | 90.9 |
| CCC1=N[C@@]2(CC[C@@H]3CN(Cc4ccccc4C)C[C@@H]32)C(=O)N1C | 10 |
| COc1ccc(CN2C[C@@H]3OCCN(CCN(C)C)[C@@H]3C2)cc1 | 15.6 |

| SMILES | Percent Effect [%] |
| --- | --- |
| Cc1cnc(C(=O)N2C[C@H]3CN(Cc4cccs4)C[C@H]3C2)cn1 | -3.19 |
| COCCN1C(=O)CC[C@]12CC[C@@H](NC(=O)c1cnccn1)CC2 | -179 |
| Cc1nnc(SCC(=O)c2cc3c(cc2Cl)NC(=O)C3)s1 | 2.63 |
| CCCn1cc(NC(=O)c2ccc(S(=O)(=O)CC)cc2)ccc1=O | 114 |
| CN1CCN(C(=O)[C@H]2C[C@@H]3CCN(c4ncc(F)cn4)C[C@@H]3O2)CC1 | 7.55 |
| O=C(CCc1n[nH]c2c1CCCC2)N1C[C@@H]2CC[C@H](C1)N(CC1CC1)C2 | 56.5 |
| c1cnnc(N2CCCC(NCc3nc(-c4ccco4)no3)C2)c1 (stereo not given) | 0.926 |
| CC(C(=O)N1CCc2ccccc2C1)N(C)Cc1cscn1 (stereo not given) | 3.9 |
| Cc1ccc(-c2nnc(CN3CCc4nn(C)c(=O)cc4C3)o2)cc1 | 106 |
| Cn1ncc2c1NC(=O)CC2c1c(F)cccc1Cl (stereo not given) | 20 |
| O=C(Nc1ccccn1)c1csc(NC2CCCC2)n1 | 28.1 |
| CS(=O)(=O)CCOCCNc1cncc(Br)c1 | 53.2 |
| O=C(c1ccccc1)N1C[C@@H]2CCCO[C@@H]2[C@H](N2CCOCC2)C1 | 17.5 |
| Cn1cc(NC(=O)c2cccc3cccnc23)ccc1=O | 20.5 |
| Cn1ncc(-c2cc(-c3cccc(O)c3)nc(N)c2C#N)c1C1CC1 | 64.6 |
| Cn1cccc(NC(=O)NCc2cccc(CO)c2)c1=O | 55 |
| CC(C)=CCN1C[C@H]2CC[C@@H]1CN(C(=O)Cn1c(C)cc(C)nc1=O)C2 | 23.8 |
| O=C(c1ccnnc1)N1C[C@@H](OCC2CCOCC2)[C@H]2OCCC[C@H]21 | 11.8 |
| Cc1cccc(C(=O)N2CCn3cnc(COCC4CC4)c3C2)c1 | 34.5 |
| CCOCCN1CCN(Cc2nnc(-c3ccco3)o2)CC1 | 8.51 |
| Cc1cc(C)cc(N2CCN(Cc3cccc(CCN)c3)CC2=O)c1 | 8.2 |
| CCC[C@@H]1CN(C(=O)c2ccccc2C(C)=O)C[C@H]1N(C)C | 8.57 |

| SMILES | Percent Effect [%] |
| --- | --- |
| Cn1cccc1C(=O)NC[C@]12COC[C@H]1CN(Cc1nccs1)C2 | 12.8 |
| CSCC(C)NS(=O)(=O)c1ccc(C)c(N(C)C)c1 (stereo not given) | 19.3 |
| O=C(NCc1cnn2cccnc12)c1cccc(CC2CCNCC2)c1 | 60 |
| Cc1cc(CNc2ccc3nc(C4CC4)sc3c2)no1 | 27.6 |
| O=C(CC1CCCC1)Nc1ccc(-n2cc(Br)cn2)nc1 | 10.5 |
| O=C(CCNCc1cccc(O)c1)N1CCc2sccc2C1 | 85 |
| Cn1cc(C(=O)N2CC[C@@H]3[C@@H]2CCN3c2ncc(F)cn2)cn1 | 14.3 |
| Cc1n[nH]c(SCC(=O)N2C[C@H]3CC[C@@H]2CN(c2ncccn2)C3)n1 | 9.38 |
| Cc1ccoc1C(=O)N1CC[C@H]2[C@@H]1CCC(=O)N2c1cccnc1 | 23 |
| O=C(c1cocn1)N1CC[C@H]2OCC[C@@]2(COc2ncccc2F)C1 | 22.4 |
| CN(CC1CCCCO1)c1nc(-c2cccnc2)nc2c1CCNC2 (stereo not given) | 9.95 |
| Cc1cccnc1NC(=O)C1CSc2ncc(C)c(=O)n2C1 (stereo not given) | 20.5 |
| CC(CCc1cccn1C)NC(=O)Nc1cccn(C)c1=O (stereo not given) | 38.4 |
| O=C([C@H]1COC[C@H]2CN(CC3CC3)C[C@H]21)N1CCOCC1 | 10.3 |
| COc1cc(-n2cc(CCO)cn2)ccc1NC(C)=O | 31.6 |
| CCS(=O)(=O)N1CCC2(CC1)CC[C@@]1(C(=O)NC)CN(C(C)=O)C[C@@H]21 | 19.7 |
| CC(C)N1CCN2C(=O)N(C3CCCCC3)C[C@H]2C1 | 18.9 |
| Cc1noc(C(C)Nc2ccc3oc(C(C)C)nc3c2)n1 (stereo not given) | 106 |
| O=C(NCCCC(=O)N1CCN(CC2CC2)c2ccccc21)C1CC1 | 11.8 |
| Cc1ccc(Cl)cc1NC(=O)Cn1cc(C(=O)O)ccc1=O | 6.67 |
| CO[C@@H]1CN(S(=O)(=O)c2cn(C)cn2)[C@@H]2CCCO[C@@H]21 | 17.2 |
| CS(=O)(=O)NC[C@]12COC[C@H]1CN(C(=O)C1CC=CC1)C2 | -44.5 |

| SMILES | Percent Effect [%] |
| --- | --- |
| C[C@H](NC(=O)N1CCC(Cc2ccccc2)CC1)C(=O)O | -5 |
| O=C1CC[C@H]2[C@H](CCN2C(=O)C2CCOCC2)N1Cc1ccncc1 | 17.5 |
| O=C(NCC1CC1)[C@H]1C[C@H]2OCC[C@H]2N(Cc2ccsc2)C1 | 0 |
| Cc1cc(CN2CCc3cncnc3C2)on1 | 24 |
| CC1=N[C@@]2(CC[C@@H]3CN(S(=O)(=O)N(C)C)C[C@@H]32)C(=O)N1CC(C)C | 9.02 |
| CCN1CCN(Cc2c(-c3ccco3)[nH]c3ncccc23)CC1 | 4.35 |
| Cc1nnc([C@@H]2CCO[C@@H]3CCN(C(=O)Cc4ccccn4)C[C@@H]32)o1 | 15.8 |
| Cc1cc(C(=O)Nc2cccn(Cc3ccccc3)c2=O)no1 | 23.9 |
| CN(C)CC1CN(Cc2coc(-c3cccs3)n2)CCO1 (stereo not given) | 14.9 |
| O=C(NCCNc1ncccn1)c1ccc(Br)cc1 | 18.4 |
| CCn1nc2c(cc1=O)CN(Cc1nc3ccccc3c(=O)[nH]1)CC2 | 25 |
| c1ccc2c(c1)CN(c1ncnc3c1CCNC3)CCO2 | 16.1 |
| COc1cccc(CN2CC(=O)N(c3ccccc3C)CC2C)c1OC (stereo not given) | 38.5 |
| CC(=O)Nc1ccc2nc(CN(C)Cc3snnc3C)ccc2c1 | 61.2 |
| Fc1ccc(OCc2noc(CN3CCc4cncnc4C3)n2)cc1 | 61.6 |
| CN1CCN(Cc2cnn(-c3ccccc3Cl)c2)[C@H]2CS(=O)(=O)C[C@H]21 | 5.71 |
| CS(=O)(=O)N1C[C@@H]2CC[C@H](C1)N(Cc1ccsc1)C2 | 31.2 |
| Cc1n[nH]c(C)c1-c1c(C#N)c(N)nc2c1CCc1[nH]ccc1-2 | 108 |
| COCc1nc2cc3c(cc2c(=O)o1)OCCCO3 | 15.7 |
| O=C(CN1C[C@H]2C[C@H](OCc3ccccc3)C[C@H]2C1)N1CCOCC1 | 15.7 |
| CCCn1cc(Cl)c(C(=O)N2C[C@H]3C[C@H](OC)C[C@H]3C2)n1 | 8.63 |
| Cc1c(-c2cnn(C)c2)nc(N)c(C#N)c1-c1ccc(CO)o1 | 19.7 |
